Reference: PubChem BioAssay AID2551 (National Center for Advancing Translational Sciences (NCATS), 2010)
About 17,000 (5.5%) of roughly 310,000 compounds were called active. Another 11% or so got no clear call; they are omitted. The call rests on the fitted dose curve; in most records, active means well fitted inhibition curve with a large enough effect; inconclusive means small, poorly fitted or top-dose-only effect, or effect the other way; inactive means no such curve, though single readings can be large or run the other way. Many of the other results were omitted from the sample, so actives are more common in it than they were.

molecular target: Nuclear receptor ROR-gamma (Mus musculus) (UniProt P51450); assay: qHTS for inhibitors of ROR gamma transcriptional activity; conditions: Drosophila S2 Gal4-RORgamma UAS-luciferase reporter, 20 h; series mostly up to 53.6 µM; further: nearly all actives have a fitted effect of over 60% in size
Sequence (P51450 whole entry, looked up, the tested form may be a part): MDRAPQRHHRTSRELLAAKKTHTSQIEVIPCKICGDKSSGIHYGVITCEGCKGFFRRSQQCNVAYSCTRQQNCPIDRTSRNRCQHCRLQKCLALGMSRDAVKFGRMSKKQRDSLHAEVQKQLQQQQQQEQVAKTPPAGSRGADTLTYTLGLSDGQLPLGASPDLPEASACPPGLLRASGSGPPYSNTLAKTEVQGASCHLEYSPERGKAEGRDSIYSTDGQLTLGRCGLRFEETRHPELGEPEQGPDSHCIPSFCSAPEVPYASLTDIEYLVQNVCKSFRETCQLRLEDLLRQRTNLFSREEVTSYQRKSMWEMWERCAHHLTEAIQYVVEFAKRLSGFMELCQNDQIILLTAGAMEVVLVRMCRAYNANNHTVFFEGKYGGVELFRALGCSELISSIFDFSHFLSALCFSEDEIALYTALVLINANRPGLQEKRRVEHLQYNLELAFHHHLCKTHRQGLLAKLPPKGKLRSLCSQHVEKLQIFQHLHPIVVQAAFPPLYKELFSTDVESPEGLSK
How it was run: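 Read-out: Photinus luciferase luminescence; inhibitors lower reporter signal. Insect Schneider cells with Gal4-ROR gamma fusion under metallothionein promoter, UAS reporter; 700 uM final copper sulfate induction, 20 hr, ambient temperature.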
On the % scale 0 is the no-effect control and ±100 the full control effect; potency means the concentration at half of the fitted maximal effect.

Potency, active:
O=C(N/N=C/c1cccc2cccnc12)[C@H]1C[C@@H]1c1ccccc1 3.55 µM
CN1c2ccccc2-c2nc3ccccc3n2C1c1ccco1 (stereo unspecified) 14.1 µM
COc1cccc(OC)c1C(=O)NC(=S)NCc1ccco1 3.55 µM
CCOc1ccc2nc(Nc3nc4ccc(NC(C)=O)cc4s3)sc2c1 3.16 µM
COc1ccc(-c2n[nH]c(C)c2-c2ccccc2OC)c(O)c1 8.91 µM
Cc1cc(C)c2nc(NC(=O)c3ccc4c(c3)OCO4)sc2c1 0.251 µM
S=C1NC(c2ccccc2)=NCN1c1ccc(Br)cc1 8.91 µM
C=CCn1c(=S)[nH]c2nc3c(cc2c1=O)COC(C)(C)C3 3.98 µM
O=C(Nc1ccccc1Cl)/C(Cl)=C(\Cl)S(=O)c1ccccc1 (stereo unspecified) 0.891 µM
Cc1cc(O)cc(O)c1C(=O)Cc1cnn(-c2ccccc2)c1 0.199 µM
Clc1ccc(C(Cn2ccnc2)OCc2ccsc2Cl)c(Cl)c1 (stereo unspecified) 12.6 µM
CC(NCc1nc2ccccc2n1C)C12CC3CC(CC(C3)C1)C2 (stereo unspecified) 5.01 µM
COc1cc(NC(=S)NCc2ccco2)c(OC)cc1Cl 7.08 µM
CCOC(=O)C1=C(c2ccccc2)NC(=S)NC1c1ccc(Cl)cc1 (stereo unspecified) 7.94 µM
CCn1c(/C=C/c2ccc([N+](=O)[O-])o2)nc2ccccc2c1=O 7.94 µM
O=[N+]([O-])/C=C/c1ccc2c(ccn2Cc2ccccc2)c1 12.6 µM
CSCc1cc(N(C)C)nc(SCc2ccc(Cl)cc2Cl)n1 8.91 µM
O=C(CSc1ccccc1)Nc1nnc(/C=C/c2ccccc2)s1 20 µM
CC1CCN(C(=S)c2ccc(-c3ccc(Cl)cc3Cl)o2)CC1 15.8 µM
Cc1ccc(C(=O)NC(=S)Nc2ccc(N3CCOCC3)cc2)cc1 6.31 µM
COc1ccc(-c2nc3ccccc3n2CCC(C)C)cc1OC 11.2 µM
CC1=NN(C(=O)Cc2ccc(C)cc2)C(O)(c2cccnc2)C1 (stereo unspecified) 8.91 µM
CCC(C)c1ccc(NC(=S)NCc2ccccn2)cc1 (stereo unspecified) 2.51 µM

Potency, inactive:
O=C(O)c1cc(S(=O)(=O)N(Cc2ccccc2)c2cccc(C(F)(F)F)c2)ccc1Cl
N=c1oc2ccccc2cc1C(=O)NCc1ccccc1
CCCC(=O)NC(C)C(c1cccs1)N1CCN(c2ccccc2)CC1 (stereo unspecified)
COc1ccc(CNC(=O)C(c2ccc(O)cc2)N(Cc2ccco2)C(=O)c2snc(C(N)=O)c2N)cc1 (stereo unspecified)
Cc1c(CN2CCC(n3nccc3NC(=O)CCc3ccccc3)CC2)cnn1C
CSc1sc(C(=O)NNC(=O)c2ccc(Cl)cc2)c2c1C=CCC2
CCNC(=O)CCc1nc(-c2ccc(C)cc2)no1
CC1CCN(C(=S)c2cccc(O)c2)CC1
O=C(NC1CCN(C(=S)Nc2ccc(Cl)cc2)CC1)C1CCCCC1
CC(C)(C)NS(=O)(=O)c1ccc(NC(=O)C2CCCO2)cc1 (stereo unspecified)
O=C(Nc1ccccc1N1CCCCC1)c1cccc(F)c1
c1cnc(N2CCN(c3ccc4ccccc4n3)CC2)nc1
COc1ccc2nc(NC(=O)[C@@H]3CCCN3C(=O)c3cccs3)sc2c1
CCOC(OCC)c1ccc(/C=C\c2nccc(N)n2)cc1
CCCCNC(=O)CCn1c(=S)[nH]c2cc3c(cc2c1=O)OCO3
NS(=O)(=O)c1ccc(NC(=S)N2CCCC2)cc1
O=C(NCCc1ccc(Cl)cc1)C1CCCN1C(=O)NCc1ccccc1 (stereo unspecified)
O=C(C1CC(=O)N(C2CCCCC2)C1)N1CCN(c2ccccc2)CC1 (stereo unspecified)
CN(C)C(=S)Nc1ccc(Br)cc1Cl
Cc1occc(=O)c1OCc1c(Cl)cccc1Cl
Cc1cccnc1NC(=O)c1cccc(S(=O)(=O)N2CCN(c3ccc(F)cc3)CC2)c1
Clc1ccc(CN2CCN(/N=C/c3cccnc3)CC2)cc1
O=C(CN1C(=O)c2cccnc2Oc2ccc(Cl)cc21)Nc1ccc(F)cc1
Oc1cccc(C2c3[nH]c4ccccc4c3CCN2Cc2cnn(-c3ccccc3)c2)c1 (stereo unspecified)
CC(=O)Nc1cccc(NC(=O)c2c(-c3ccccc3)noc2C)c1
Cc1cccc(C(=O)Nc2nnc(Cc3c[nH]c4ccccc34)s2)c1
Cc1c2cnn(CC(=O)NCc3ccccn3)c(=O)c2c(C)n1Cc1ccc(Cl)cc1
CC(C)n1c(C(O)c2ccccc2)nc2ccccc21 (stereo unspecified)
Cc1ccccc1NC(=O)CSc1ccc2nnc(-c3ccccn3)n2n1
C=CCCN(Cc1ccccc1)S(=O)(=O)c1ccccc1Br
Cc1noc(C)c1C(=O)N1CCOCC1
S=C(NNC(=S)NC1CC2C=CC1C2)NC1CC2C=CC1C2 (stereo unspecified)
Nc1ccn(C2CC(O)C(CO)O2)c(=O)n1 (stereo unspecified)
O=C(NC(=S)Nc1ccc(S(=O)(=O)Nc2ncccn2)cc1)c1cccc(Br)c1
COc1ccccc1N(C)C(=O)c1cc(S(=O)(=O)N2CCc3ccccc32)cn1C
O=C1COc2ccc(S(=O)(=O)NCCc3ccc(Cl)cc3)cc2N1
COC(=O)CCc1ccccc1S(=O)(=O)N(CCC(=O)OC)Cc1ccccc1
COc1cccc(C(=O)Nc2nnc(S(=O)(=O)N3CCCCC3)s2)c1
COc1cccc(OC)c1C(=O)Nc1c(C(=O)N2CCN(c3ccccn3)CC2)oc2ccccc12
O=C(CCCn1c(=O)[nH]c2cc(Cl)ccc2c1=O)NCCN1CCN(c2ccccc2)CC1
CCCn1cc(S(=O)(=O)c2ccc(C)cc2)c(=O)c2cc(OCC)ccc21
O=C(Nc1ccc(S(=O)(=O)Nc2ncccn2)cc1)C12CC3CC(CC(C3)C1)C2
Cc1n[nH]c(=O)c2c1nnn2Cc1ccc(F)cc1
CCOC(=O)N1CCN(C(=O)c2ccc3c(=O)n(CCc4ccc(OC)c(OC)c4)c(=O)[nH]c3c2)CC1
CCOc1ccc(C(=O)Nc2ccc(S(=O)(=O)Nc3cc(C)on3)cc2)cc1
Cc1ccc(S(=O)(=O)c2nc(-c3cccs3)oc2NCc2cccnc2)cc1
O=C(CN1CCN(c2ccc(O)cc2)CC1)Nc1ccc(-c2ccccc2)cc1
CCn1c(SCC(=O)NC2=NCCS2)nnc1C(C)NC(=O)c1ccccc1F (stereo unspecified)
N#Cc1cc([N+](=O)[O-])ccc1NCC1CCCO1 (stereo unspecified)
COc1cccc(N2CC(C(=O)Nc3c(C)cccc3C)CC2=O)c1 (stereo unspecified)
COc1ccc(NC(=O)c2cc(-c3ccc(C)cc3)on2)cc1
COc1cc(C(C(=O)NC2CCCC2)N(Cc2ccccc2)C(=O)c2snc(C(N)=O)c2N)ccc1O (stereo unspecified)
Cc1ccc(C(=O)Nc2nnc(-c3cccs3)s2)cc1C
CCOc1ccc(NC(=O)c2cccc3c2C(=O)N(CC2CCCO2)C3)cc1 (stereo unspecified)
COc1cccc(CNS(=O)(=O)c2ccc3c(c2)N(C(C)=O)CCS3)c1
CC(=O)Nc1ccc(NC(=O)CSc2nnnn2-c2ccccc2F)cc1
Cc1ccc(CNCc2ccc3c(c2)OCO3)c(C)c1
COc1cc(Cl)ccc1OCc1cc(C(=O)N(C)CCc2c(C)n[nH]c2C)no1
C/C(Cc1ccccc1)=N\NC(=O)CNC(=O)c1ccccc1Cl
O=C(CO/N=C/c1ccccc1OC(F)F)NC1CCCC1
CCCCCC(O)(CCN1CCCCC1)c1ccccc1 (stereo unspecified)
CSCCC(NS(=O)(=O)c1ccc(C)cc1)C(=O)NCCc1c[nH]c2ccccc12 (stereo unspecified)
O=C(c1noc2c1CCCC2)N1CCc2ccccc2C1
CCc1ccc(NC(=O)NC(C)c2ccc3c(c2)OCO3)cc1 (stereo unspecified)
CC(C)c1ccc(N(C(=O)c2ccco2)C(C(=O)NC2CCCC2)c2cccnc2)cc1 (stereo unspecified)
CCOc1ccc(NC(=S)N2CCC(N(C)CC3CCCO3)CC2)cc1 (stereo unspecified)
CCOc1ccc(NS(=O)(=O)c2ccc(C)c(C(N)=O)c2)cc1
CCOc1ccc(C)cc1S(=O)(=O)NC1CCCCCC1
CCn1nc(C)c(CNC(=O)C2CCC(=O)N(Cc3cccc(F)c3)C2)c1C (stereo unspecified)
O=C(NCCc1ccccc1)c1ccc(OCCOc2ccccc2)cc1
CN(Cc1ccccc1)C(=O)C1CCCN(c2ncnc3c2nc2n3CCCCC2)C1 (stereo unspecified)
CCOc1c(Cl)cc(/C=N/O)cc1OC
Cc1ccc(/C=N/NC(=O)Cn2nc(C)c(Br)c2C)o1
CC(=O)Nc1ccc(S(=O)(=O)Oc2ccc(/C=N/N=C3/NC(=O)C(CC(=O)O)S3)cc2)cc1 (stereo unspecified)
COc1cc(C(=O)NCc2ccncc2)cc(Br)c1OCc1ccccc1
Cc1ccc(CNC(=O)C2(C(F)(F)F)C/C(=C\Cc3ccccc3)CCCO2)o1 (stereo unspecified)
COC(=O)c1ccc(NC(=S)NN2CCOCC2)cc1
CN(C)S(=O)(=O)c1cccc(NC(=S)NCc2ccc3c(c2)OCO3)c1
CN(c1ccccc1)S(=O)(=O)c1ccc(C(=O)NCCc2ccccc2)cc1
COc1cc(OC)nc(S(C)(=O)=O)n1
COc1ccc(N2CCN(C3CCCCC3NS(=O)(=O)c3ccccc3)CC2)cc1 (stereo unspecified)
COC(=O)CSc1nccc(-c2cccs2)n1
Cc1cnc(CN(C)C(=O)CC2C(=O)NCCN2Cc2cccc(F)c2F)[nH]1 (stereo unspecified)
COc1ccc(C(=O)Nc2cc(C)c(NC(=O)c3ccccc3OC)cn2)cc1
COc1ccc(CNS(=O)(=O)c2ccc(-c3cnc(C4CC4)o3)cc2)cc1
CCCC(=O)N(CCN1CCOCC1)c1nc2ccc(OCC)cc2s1
CNC(=O)N1c2ccccc2C=Cc2ccccc21
Cc1ccccc1OCC(=O)Nc1ccc(S(=O)(=O)N2CCOCC2)cc1
COc1ccc2nc(NC(=O)NC3CCCCC3)sc2c1
COCCCNC(=O)C1CC(=O)N(CCc2ccc(F)cc2)C1 (stereo unspecified)
CN(C)N1C(N)=C(C#N)C(c2ccc(Br)cc2)C2=C1CCCC2=O (stereo unspecified)
CC(c1ccco1)N(C(=O)Nc1ccccc1)C1CCCCC1 (stereo unspecified)

Activity change, negative = inhibition, inactive:
CCOC(=O)c1c(C(C#N)C#N)cc(C)nc1C -1.43% [at 10 µM]
